Measured values published in PubChem BioAssay (NCI).
Where “and” joins values, the source holds several entries; their conditions need not be identical. Identical values can stand only once. The panel holds about 83,000 compounds, 20% with a hit somewhere; the sample as a whole holds those more often.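 In brief: 96-well plates, 48 h treatment, single concentration, percent growth endpoint.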 Calls of active or inactive are those of the source. How the source made its calls: active means growth percent below 10; inactive means the rest.

tested on: HL-60(TB) leukemia; assay: NCI-60 one-dose screen, 48 h (100 = growth as untreated, 0 = no growth, -100 = all killed); details: 10 µM unless noted

For `COc1cc(CN2CCC(N3CCCC3=O)c3ccccc32)cc(OC)c1OC` (stereo not given), which growth is on record?
Its growth is 56.4% (inactive).

How did the growth turn out when `CCN1CCN(CCC(=O)Nc2cccc(-n3cc(-c4ccncc4)c(-c4ccc(Cl)c(OC)c4)n3)c2)CC1` was run?
The growth was -42.1% (active).

Which growth does the source give for `CCc1c(C)c2cc(-n3c(-c4ccc(OC)cc4)csc3=N)c(O)c(C)c2oc1=O` here?
The growth was -28.2% (active).

With `COc1ccc(/C=C/C(=O)c2c(C)nc3ccccc3c2/C=C/c2ccccc2)c(OC)c1` as the compound, how does the growth read?
Its growth is 66.7% (inactive).

How did the growth turn out when `Nc1ccc(S(=O)(=O)c2ccc(N)cc2)cc1` was run?
Its growth is 67.4% (inactive).

Which growth does the source give for `CCOC(=O)Nc1ccc(-c2nc(-c3cccc(OCCN4CCOCC4)c3)c(-c3ccnc(Br)c3)[nH]2)cc1` here?
Its growth is -23.2% (active).

How did the growth turn out when `Cc1ccc2c(N/N=C\c3ccco3)cc(C)nc2n1` was run?
Its growth is -53.3% (active).

Which growth does the source give for `COc1ccc2c(c1)OC1=C(C(=O)OC1)C2c1cc(OC)c2c(c1)OCCO2` (stereo not given) here?
Its growth is -29.2% (active).

How did the growth turn out when `COC(=O)c1ccc2[nH]c(O)c(C(=Nc3ccc(N(C)C(=O)CN4CCN(C)CC4)cc3)c3ccc4c(c3)OCO4)c2c1` was run?
Its growth is -34.9% (active).

With `CCOC(=O)N(O)c1ccc(/C=C/c2ccccc2)cc1` as the compound, how does the growth read?
The growth was 61.1% (inactive) and 43.9% (inactive).

How did the growth turn out when `NNC(=O)c1nc(N)n(-c2ccc(S(N)(=O)=O)cc2)n1` was run?
The growth was 99.5% (inactive).

For `c1cc(N2CCCC2)c2nc(-c3[nH]ncc3Nc3ncnc4[nH]ccc34)[nH]c2c1`, which growth is on record?
The growth was -15.9% (active).

`Nc1cccc(-c2nc3sccn3c2-c2ccnc(NCCNS(=O)(=O)c3ccc(C(F)(F)F)cc3)n2)c1` was tested. Which growth did it give?
The growth was 89.1% (inactive).

Which growth does the source give for `CS(=O)(=O)c1cccc(-c2c(-c3cccc(OS(N)(=O)=O)c3)nc3sccn23)c1` here?
Its growth is 102% (inactive).

How did the growth turn out when `O=S(=O)(NC1c2ccccc2Oc2ccccc21)c1ccccc1` was run?
Its growth is 86.5% (inactive).

How did the growth turn out when `CCOc1ccc2c(S(=O)(=O)O)cccc2c1[N+](=O)[O-]` was run?
Its growth is 113% (inactive) and 95.7% (inactive).

With `CCOc1nc(-c2ccccc2)cc2c(O)c(C(=O)N/N=C/c3ccccc3)[nH]c(=O)c12` as the compound, how does the growth read?
Its growth is 101% (inactive).

Which growth does the source give for `C=C1C(=O)O[C@H]2[C@H]1CC/C(COC(=O)c1cccnc1)=C\CC[C@@]1(C)O[C@@H]21` here?
The growth was 2.18% (active).

With `CCN1/C(=C\c2cc[n+](CC)c3ccccc23)C=Cc2ccccc21` as the compound, how does the growth read?
Its growth is 5.97% (active).

With `COc1ccc(-c2ccc(-c3ccc(C(=N)N)s3)s2)cc1` as the compound, how does the growth read?
The growth was -61.1% (active).

How did the growth turn out when `CCOC(=O)Nc1ccc(-c2nc(-c3cccc(OC)c3)c(-c3ccnc(Br)c3)[nH]2)cc1` was run?
The growth was -18.7% (active).

Which growth does the source give for `O=[N+]([O-])c1ccc2[nH]cc(-c3c4ccsc4cc4[nH]c5ccc([N+](=O)[O-])cc5c34)c2c1` here?
The growth was 8.08% (active).

For `CCC(=O)Oc1ccc(-c2ccccc2)cc1Br`, which growth is on record?
The growth was 96.5% (inactive).

Which growth does the source give for `Cc1ccc(NCSc2ccc(Cl)cc2)cc1` here?
The growth was 3% (active) and 22.5% (inactive).

Which growth does the source give for `O=C(O)CN(CCN(CC(=O)O)CC(=O)O)CCN(CC(=O)O)CC(=O)O` here?
The growth was -51.1% (active) and 109% (inactive) and 94.7% (inactive).

How did the growth turn out when `N#Cc1c(N)nc2c(C#N)c(NC(=O)c3ccccc3)nn2c1-c1ccccc1` was run?
The growth was 93% (inactive).

With `O=[N+]([O-])c1ccc(N/N=C\c2cc(Br)ccc2O)nc1` as the compound, how does the growth read?
The growth was 11.7% (inactive) and -8.74% (active).

How did the growth turn out when `COc1cc(C)c(Cl)cc1C1=NN(c2ccc(S(N)(=O)=O)cc2)C(/C=C/c2ccccc2)C1` (stereo not given) was run?
Its growth is 63.6% (inactive).

Which growth does the source give for `CC/C(=C(/c1ccc(OCCN(C)C)cc1)c1ccc(OC(=O)CCCCCCCCC(=O)c2c(C)[nH]c(/C=C3\N=C(c4ccc[nH]4)C=C3OC)c2C)cc1)c1ccccc1` here?
Its growth is 76.7% (inactive).

`CC(=O)Nc1ccc2cc3ccc(NC(C)=O)cc3nc2c1` was tested. Which growth did it give?
The growth was 131% (inactive) and 96.4% (inactive).

With `CCCCCCC1(C)NCCO1` (stereo not given) as the compound, how does the growth read?
Its growth is 91.2% (inactive).

`CCCCNC(=O)Oc1ccc(/C(=C(\C)c2ccc(Cl)cc2)c2ccc(OCCN(CC)CC)cc2)cc1` was tested. Which growth did it give?
The growth was 69.8% (inactive).

Which growth does the source give for `O=C1NC(=O)C(CC(=O)n2c(-c3ccccc3)nc3ccccc32)C(=O)N1` here?
The growth was 106% (inactive).

How did the growth turn out when `COc1ccc(C(=O)c2c(N)nc3n2CCCC3)cc1OC` was run?
Its growth is 94.1% (inactive).

Which growth does the source give for `Nc1ccccc1SC1CC(=O)N(c2cccc3ccccc23)C1=O` (stereo not given) here?
The growth was 97% (inactive).

`O=C(Nc1cccc(-n2cc(-c3ccncc3)c(-c3ccc(Cl)c(O)c3)n2)c1)Nc1ccc(Cl)c(Cl)c1` was tested. Which growth did it give?
Its growth is -6.98% (active).

With `COc1ccc2c(c1)/C(=C1/S/C(=N/c3nnc(C)s3)NC1=O)C(=O)N2Cc1ccc(Br)cc1` as the compound, how does the growth read?
Its growth is 32.5% (inactive).

For `Cc1ccc2c(c1)-c1cc(C)nn1-c1ccc(C#N)cc1O2`, which growth is on record?
Its growth is 69.2% (inactive).

With `CS(=O)(=O)OCCN(CCOS(C)(=O)=O)c1ccc(/C=N/Nc2ccc([N+](=O)[O-])cc2[N+](=O)[O-])cc1` as the compound, how does the growth read?
Its growth is 71.6% (inactive).

For `NC1=NCc2nc3ccccc3c(=O)n2C1`, which growth is on record?
Its growth is 90.9% (inactive).
